The results in this text go back to PubChem BioAssay (EPA / NIEHS).

Activity calls are given as the source filed them. Rule for the calls: active = hit-call score of the fitted dose curve at least 0.9, where 1 is the maximum; inactive = score below 0.9.

Read-out in the assay: TIMP metallopeptidase inhibitor 2 (TIMP2), TIMP2 (gene 7077)
Put plainly: BSK_KF3CT_TIMP2: BioMAP Diversity Plus: KF3CT Assay for TIMP metallopeptidase inhibitor 2 (TIMP2) Biomarker Activity (AID 2283071). The note with it: primary human keratinocytes with fibroblasts; actives raise or lower the signal. The protocol:
BSK_KF3CT is a cell-based, multiplexed-readout assay that uses keratinocytes and foreskin fibroblasts, a human skin primary cell co-culture, with measurements taken at 24 hours after chemical dosing in a 96-well plate.BSK_KF3CT_TIMP2 is an assay component measured in the BSK_KF3CT assay. It measures TIMP-2 antibody related to regulation of gene expression using ELISA technology.Data from the assay component BSK_KF3CT_TIMP2 was analyzed into 1 assay endpoint. This assay endpoint, BSK_KF3CT_TIMP2, was analyzed with bidirectional fitting relative to DMSO as the negative control and baseline of activity. Using a type of binding reporter, gain or loss-of-signal activity can be used to understand changes in the signaling as they relate to the gene TIMP2. Furthermore, this assay endpoint can be referred to as a primary readout, because this assay has produced multiple assay endpoints where this one serves a signaling function. To generalize the intended target to other relatable targets, this assay endpoint is annotated to the protease inhibitor intended target family, where the subfamily is metalloproteinase inhibitor.
The levels of cell surface (or secreted, indicated by the prefix "s") biomarker endpoints were measured by ELISA. Overt cytotoxicity to cells in confluent adherent cultures (all systems other than the BT system) was assessed by measuring total protein levels using sulforhodamine B (SRB) staining in parallel cultures at the time of biomarker measurements, indicated as SRB endpoints. For proliferation assays for adherent cell types, individual cell types are cultured at sub-confluence and relative cell numbers quantified by SRB staining at time points optimized for each system (48 h: 3C and CASM3C systems; 72 h: BT and HDF3CGF systems; 96 h: SAg system). SRB was performed by staining cells with 0.1% SRB after fixation with 10% TCA and reading wells at 560 nm.Viability and proliferation of PBMC (T cells) was quantified by Alamar Blue reduction for the SAg and BT systems. For PBMC viability (referred to as PBMC Cytotoxicity within the assay endpoint names), cells were plated (75,000/well in a 96-well plate) and then chemical samples added for 1 h before addition of activators, SEB and TSST-1 (20 ng/mL final concentration each). Cells were incubated for 90 h. Then, Alamar Blue (20 uL/well) (Invitrogen, Cat DAL1100) was added for 6 h, and the plates were read with a fluorescence microplate reader at 546/580 nm (excitation/emission). For PBMC proliferation, cells were plated and activated as above but incubated for only 16 h prior to addition of Alamar Blue. Plates were read after 6 h.
Take `Oc1ccc(-c2ccccc2)cc1`: the result was inactive.

For the compound `O=c1[nH]c(=O)[nH]c(=O)[nH]1`, the outcome was inactive.

In the case of `CCC(C)(C)c1ccc(O)c(C(C)(C)CC)c1`, the AC50 was 9.47 µM (active).

For the compound `COc1cc(OC)nc(NC(=O)NS(=O)(=O)c2ncccc2C(=O)N(C)C)n1`, the result was inactive.

In the case of `BrCCBr`, the result was inactive.

On to `Nc1ccc(-c2ccc(N)c(Cl)c2)cc1Cl`, for which the outcome was inactive.

On to `Cc1ccccc1N`, for which the outcome was inactive.

Take `Nc1ncc([N+](=O)[O-])s1`: the result was inactive.

In the case of `O=[N+]([O-])c1ccc2c3c(cccc13)CC2`, the AC50 is 11.4 µM (active).

For the compound `CC(C)(c1ccccc1)c1ccc(O)c(C(C)(C)c2ccccc2)c1`, the AC50 is 2.17 µM (active).

Turning to `CCCCC(CC)CO[N+](=O)[O-]` (stereo not given), the AC50 is 31.7 µM (active).

Take `CC(=O)[O][Hg][c]1ccccc1`: the AC50 was 0.148 µM (active).

For `COP(=S)(OC)Oc1cc(Cl)c(Cl)cc1Cl`, the AC50 was 32.2 µM (active).

In the case of `CC(=O)OC(c1ccccc1)C(Cl)(Cl)Cl` (stereo not given), the outcome was inactive.

Turning to `CCOP(=S)(OCC)SCCS(=O)(=O)CC`, the outcome was inactive.

In the case of `CC(C)(OO)c1ccccc1`, the outcome was inactive.

Take `C[C@]12CCC(=O)C[C@@H]1CC[C@@H]1[C@@H]2CC[C@]2(C)[C@@H](O)CC[C@@H]12`: the result was inactive.

In the case of `CCOP(=S)(OCC)Oc1nc(Cl)c(Cl)cc1Cl`, the outcome was inactive.

In the case of `CCNc1nc(NC(C)(C)C)nc(SC)n1`, the AC50 was 20 µM (active).

As for `CC12CC1(C)C(=O)N(c1cc(Cl)cc(Cl)c1)C2=O` (stereo not given), the result was inactive.

With `COC(=O)c1sccc1S(=O)(=O)NC(=O)Nc1nc(C)nc(OC)n1`, the outcome was inactive.

`ClC1(Cl)C2(Cl)C3(Cl)C4(Cl)C(Cl)(Cl)C5(Cl)C3(Cl)C1(Cl)C5(Cl)C24Cl` (stereo not given): the outcome was inactive.

For the compound `CCOC(=O)/C=C(C)/C=C/C[C@@H](C)CCCC(C)C`, the AC50 was 27 µM (active).

Take `O=C(Nc1ccc2[nH]ccc2c1)c1cc2cc(F)ccc2n1Cc1cccc(F)c1`: the AC50 is 7.19 µM (active).

As for `CC(C)(C)CC(C)(C)c1ccc(O)cc1`, the AC50 was 7.95 µM (active).

With `CCC(=O)C(CC(C)N(C)C)(c1ccccc1)c1ccccc1` (stereo not given), the result was inactive.

In the case of `NC(=S)Nc1ccccc1`, the result was inactive.

As to `C[C@@H]1C[C@@H]([C@H](O)CC2CC(=O)NC(=O)C2)C(=O)[C@@H](C)C1`, the AC50 was 8.4 µM (active).

Consider `Nc1cccc2ccccc12`, for which the outcome was inactive.

Regarding `C=CC(=O)OCCCCCC(C)C`, the result was inactive.

Consider `ClC1=C(Cl)[C@]2(Cl)[C@H]3[C@H]([C@H]4C=C[C@H]3C4)[C@@]1(Cl)C2(Cl)Cl`, for which the result was inactive.

As for `O=C(O)C(F)(F)C(F)(F)C(F)(F)C(F)(F)C(F)(F)C(F)(F)F`, the result was inactive.

Take `ClC(Cl)=C(Cl)C(Cl)=C(Cl)Cl`: the AC50 was 26.9 µM (active).

As to `CC(C)c1ccc(CO)cc1`, the result was inactive.

For the compound `CC(C)(C)c1cc(O)ccc1O`, the AC50 is 20 µM (active).

As to `CCOP(=S)(OCC)Oc1ccc(S(C)=O)cc1` (stereo not given), the outcome was inactive.

With `CCSC(C)CC1CC(=O)C(C(CC)=NOC/C=C/Cl)=C(O)C1` (stereo not given), the outcome was inactive.

Regarding `Cn1sc(Cl)cc1=O`, the result was inactive.

With `COP(=S)(OC)Oc1c(Cl)cc(C)cc1Cl`, the outcome was inactive.

As to `COC(=O)Cc1ccccc1`, the result was inactive.
